# Laboratory results as given in PubChem BioAssay (NCI).
# Several values for one entry are separate records, joined by “and”; a condition that tells them apart may be missing. Identical values can stand only once. This is part of a sample that, as a whole, favours compounds with a hit. Of some 83,000 tested, about 20% had one in any assay.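 Treatment: one concentration, 48 hours, 96-well format. Scoring: percent growth, with anything below 10 considered active.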 Values without a mark were called inactive. Activity calls are given as the source filed them.
# Test system: MDA-MB-468 breast
# Assay: NCI-60 one-dose screen, 48 h (100 = growth as untreated, 0 = no growth, -100 = all killed)
# Conditions: 10 µM unless noted
row,Compound,growth
1,O=C(/C(Cl)=N/O)c1ccc(-c2ccccc2)cc1,104%
2,Cc1ccc(S(=O)(=O)N2CCc3ccc(O)c4c3C2Cc2cc(Cl)ccc2-4)cc1 (stereo not given),53.9%
3,CC(=O)c1ccc(NCC(=O)Nc2ccccn2)cc1,106%
4,CCOc1ccc(/C=N\N2CCCCCC2)cc1OCC,111%
5,O=[N+]([O-])c1ccc(-c2ncc(-c3ccc(Br)cc3)o2)cc1,102%
6,O=C(O)C1CCCN1C(=O)OCc1ccccc1 (stereo not given),115%
7,CN(C)C(=O)c1cc2cnc(Nc3ccc(-c4csc5c(=O)cc(N6CCNCC6)oc45)cc3)nc2n1C1CCCC1,19.6%
8,O=C1C(Cl)=C(Nc2cccc3ccccc23)C(=O)c2ccccc21,-3.45% (active)
9,O=C(O)c1cccc2oc(-c3ccccc3O)nc12,35.2%
10,C#CC(C)(O)c1ccc(Cl)cc1 (stereo not given),94.5%
11,COc1ccc2c(c1)oc1c(C)c3c(c(C)c12)C(=O)N(CCOS(C)(=O)=O)C3=O,127%
12,C=C(C)[C@@H]1CC[C@]2(C(=O)OC)CC[C@]3(C)[C@H](CC[C@@H]4[C@@]5(C)CC/C(=N\OCCC(=NCCC#N)NOCCC#N)C(C)(C)[C@@H]5CC[C@]43C)[C@@H]12,4.41% [100 µM] (active)
13,CCCCOc1c(N)cc(Cl)cc1C(=O)OCCN(CC)CC,112%
14,Cc1cc(N(CCNc2ccnc3cc(Cl)ccc23)Cc2ccc3c(c2)OCO3)nc(N2CCCC2)n1,-39.4% (active)
15,COc1ccc(C2CC(c3ccc(N(C)C)cc3)=NN2c2ccc(S(N)(=O)=O)cc2)cc1 (stereo not given),57.6%
16,C[C@@H]1C=C2C(=O)O[C@@H]3CC[C@H](C1)[C@]23O,11.4%
17,CN(C)c1ccc(-c2cc(-c3ccc(Nc4nc(Nc5ccccc5)nc(Nc5ccc(Cl)cc5)n4)cc3)nc(N)n2)cc1,74.3%
18,Cc1cc2nc(CS)[nH]c2cc1C,85.2%
19,O=C1NC(=O)c2c1c1c3ccccc3[nH]c1c1oc3cc(Br)ccc3c21,62.6%
20,O=C1CC23OC4ON=C(Br)C4C2C(O)c2ccccc2N13 (stereo not given),106%

row,Compound,growth
1,COc1cc2c(cc1O)CCN1C[C@@H](CC(C)C)[C@@H](O)C[C@@H]21,103%
2,COc1ccc2c(c1)OC1=C(C(=O)OC1)C2c1cc(OC)c2c(c1)OCCO2 (stereo not given),1.92% (active)
3,FC(F)(F)c1cc(CNc2ncc(Br)c(Cl)n2)cc(C(F)(F)F)c1,93.2%
4,CC(=O)Nc1c(Br)cc2c(c1Br)Cc1cc(Br)ccc1-2,-35.2% (active)
5,CC(=O)Nc1ccc(O)cc1,105% and 111%
6,Cc1cn(-c2cc(NC(=O)c3cncc(C#Cc4c(N)ncc5ccc(F)cc45)c3)cc(C(F)(F)F)c2)cn1,50.8%
7,O=C(Nc1ccc(F)c(Cl)c1)Nc1ccc(Cl)c(Cl)c1,9.54% (active)
8,COc1ccc(-c2cnc(-c3ccncc3-c3cccc(OC)c3)o2)cc1,31.8%
9,COc1ccc(-c2nc(C(Cl)Cl)nc3cc(-c4ccccc4)nn23)cc1,-55.8% (active)
10,O=C1/C(=C/c2ccc([N+](=O)[O-])o2)Oc2ccccc21,-50.9% (active)
11,CSc1ccc(/C(=N/N=C(N)N)c2ccc(F)cc2)cc1,-34.6% (active)
12,COc1ccc(-c2cc(-c3ccc(Nc4ccnc5cc(Cl)ccc45)cc3)nc(N3CCOCC3)n2)cc1,42.1%
13,COc1cc(C2=NN(C=O)C(c3cccc(Nc4ccnc5cc(Cl)ccc45)c3)C2)cc(OC)c1OC (stereo not given),59.2%
14,Cc1cc(Nc2nc(N3CCOCC3)nc3ccccc23)n[nH]1,55.9%
15,COc1cc2c(cc1O)[C@@]1(C)[C@H](c3ccccc3Br)OC(=O)N1CC2,61.1%
16,NNCCc1ccccc1,113% and 89.6%
17,CC(=O)Oc1c(C)c(OC(C)=O)c2c(c1C(C)=O)OC1CC(=O)C(C(C)=O)=C(O)C21C (stereo not given),90.1%
18,O=S(=O)(NCCNc1nccc(-c2c(-c3cccc(F)c3)nc3sccn23)n1)c1ccc(Cl)cc1,64.5%
19,CNCCCn1c2c(c3ccc(Cl)cc3c1=O)C(=O)c1cc(OC)cnc1-2,67.2%
20,COc1cccc(CNc2cccc3cn[nH]c23)c1O,80.6%
